The list is not random: actives were taken first. Their share in the collection is about 7.5%.
NPC1 prom act – qHTS Assay for NPC1 Promoter Activators | Huh7 NPC1 promoter luciferase reporter, 24 h | Potency, µM (series often up to 9.22 µM), for the others: at the highest dose activation, most hits filed as activators | 320,000 compounds, 2.4% hits | AID 485313, 2010; note: % of control where 0% means no effect; nearly all actives have a fitted effect of over 60% in size
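Stably transfected Huh7 (NPC1 promoter→luciferase), 1500 cells/well in Opti-MEM + 10% FBS, 2 h settle, then compound 24 h at 37 °C. Luminescence after 10 min with Amplite reagent.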
FLuc modulator – qHTS profiling assay for firefly luciferase inhibitor/activator using purifed enzyme and Km concentrations of substrates (counterscreen for miR-21 project). Luciferin 4-monooxygenase (Photinus pyralis), P08659. purified FLuc, Km substrates, luminescence inhibition. Potency, µM (top dose mostly 57.5 µM), inactives show at the top dose activity change, negative = inhibition, usual class: inhibitors. 360,000 compounds, 6.9% hits;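 note: plate controls were vehicle for no effect and reference inhibitor for full effect; nearly all actives have a fitted effect of over 55% in size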
Target sequence (P08659 whole entry, looked up): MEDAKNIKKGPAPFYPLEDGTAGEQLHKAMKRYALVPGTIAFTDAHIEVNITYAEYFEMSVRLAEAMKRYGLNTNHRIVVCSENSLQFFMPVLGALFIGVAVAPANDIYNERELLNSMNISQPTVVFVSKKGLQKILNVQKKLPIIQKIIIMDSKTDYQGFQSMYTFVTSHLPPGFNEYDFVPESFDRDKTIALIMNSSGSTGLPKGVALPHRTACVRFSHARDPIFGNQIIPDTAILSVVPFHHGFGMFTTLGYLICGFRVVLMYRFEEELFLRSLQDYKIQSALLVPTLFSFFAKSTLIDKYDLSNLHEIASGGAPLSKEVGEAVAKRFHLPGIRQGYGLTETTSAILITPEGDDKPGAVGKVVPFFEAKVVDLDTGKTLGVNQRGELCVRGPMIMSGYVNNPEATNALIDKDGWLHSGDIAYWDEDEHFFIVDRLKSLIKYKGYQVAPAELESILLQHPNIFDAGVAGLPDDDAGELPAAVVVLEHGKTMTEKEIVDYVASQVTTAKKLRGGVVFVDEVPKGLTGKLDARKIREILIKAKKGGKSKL
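Purified P. pyralis luciferase (10nM final) with 10uM D-luciferin and 10uM ATP (Km levels) in 50mM Tris acetate pH 7.5, 10mM Mg acetate, 0.01% Tween-20, 0.05% BSA; qHTS 6-point titration, ~60 µM downward; luminescence read.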
ELG1 genotox – qHTS screen for small molecules that induce genotoxicity in human embryonic kidney (HEK293T) cells expressing luciferase-tagged ELG1; HEK293T ELG1-luciferase reporter, luminescence, 16 h; Potency, µM (titrated, usually from 46 µM), inactives show at the top dose activity change, positive = activation, usual class: activators; 330,000 compounds, 1.3% hits; AID 504466, 2011; note: % of control where 0% means no effect; nearly all actives have a fitted effect of over 60% in size
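Genotoxic stress is detected as increased luminescence from luciferase-tagged ELG1 in HEK293T cells, measured with ONE-Glo after a 16 hr treatment at 37 °C.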
Rab9 prom act – qHTS Assay for Rab9 Promoter Activators; Huh7 Rab9 promoter-luciferase reporter, luminescence, 24 h; Potency, µM (highest dose often 9.22 µM), for inactives: at the top dose activation, negative = inhibition, hits mostly activators; 320,000 compounds, 2.8% hits; AID 485297, 2010; note: % of control where 0% means no effect; nearly all actives have a fitted effect of over 60% in size
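Huh7 reporter line, Rab9 promoter upstream of luciferase. Compound exposure 24 h at 37 °C in reduced-serum medium with 10% FBS. Read-out: luminescence.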
KinaseGlo FLuc – Counterscreen for Luciferase (Kinase-Glo TM) Inhibition. Luciferin 4-monooxygenase (Photuris pensylvanica), Q27757. Kinase-Glo luciferase, ATP luminescence, 8 min. Potency, µM (top dose mostly 38.3 µM), for inactives: at the highest dose activity change, negative = inhibition, actives largely listed as inhibitors. 200,000 compounds, 0.28% hits; note: % is set by controls: 0 for no effect and ±100 for the full control effect; nearly all actives have a fitted effect of over 60% in size
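Recombinant Kinase-Glo luciferase, 10 uM ATP (linear range), luciferin; imidazole pH 7.2 / KCl / MgCl2 / Tween / BSA buffer; 8 min RT; luminescence.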
SMN2 splice up – qHTS Assay for Enhancers of SMN2 Splice Variant Expression | HEK293 SMN2-luciferase splicing reporter, luminescence, 30-36 h | Potency, µM (top dose mostly 46.1 µM), without a hit: at the highest dose activity change, positive = activation, actives largely listed as activators | 210,000 compounds, 2.8% hits | AID 1458, 2008; note: % of control where 0% means no effect; nearly all actives have a fitted effect of over 55% in size
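qHTS luciferase splicing reporter: luminescence rises when SMN2 exon 7 is included in transfected HEK293 cells. Compound exposure lasted 30-36 h at 37C, with 4.5 mM final sodium butyrate as control, followed by a ONE-Glo read.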
Starred values were filed as active, the others as inactive; u = inconclusive; x = not tested or not shown; [ ] = remark or other dose. Calls come from the whole dose curve; as a rule, active = well fitted curve in the direction sought with a large enough effect; inconclusive = small, poorly fitted or top-dose-only effect, or another doubt; inactive = no such curve, though single readings can be large; an effect the other way counts as inactive or inconclusive. Potency is the fitted concentration of half-maximal effect.

SMILES	NPC1 prom act	FLuc modulator	ELG1 genotox	Rab9 prom act	KinaseGlo FLuc	SMN2 splice up
O=C(Nc1ccc(Cl)cc1)N1CCN(c2ccccc2)CC1	4.4%	u	-1.6%	11.0%	-1.1%	-4.2%
CN1C(=O)/C(=C\C(=O)c2cccs2)c2ccccc21	4.0%	19µM*	-12.8%	-10.2%	-0.1%	-19.7%
O=C(Nc1nccs1)C1=COCCO1	x	x	6.7%	x	x	x
CC(=O)c1ccc(NC(=O)Cc2cccs2)cc1	2.82µM*	u	u	2.51µM*	x	x
Fc1ccc(CSc2nnc(-c3cccs3)o2)cc1	-2.1%	u	u	u	4.3%	u
Cc1sc(-n2c(C)cc(/C=N/n3cnnc3)c2C)c(C#N)c1C	-6.0%	u	2.0%	-5.2%	x	x
COc1cccc(NC(=O)c2cccc(Cl)c2)c1	2.51µM*	3.38µM*	2.06µM*	2µM*	x	x
O=C(Nc1ccc2sccc2c1)c1ccc(Cl)s1	1.41µM*	0.675µM*	1.46µM*	1µM*	-4.8%	7.08µM*
C=CCOc1ccc(-c2n[nH]c(=S)o2)cc1	-1.1%	23.9µM*	7.0%	-2.1%	1.3%	x
Cn1c(=Nc2ccccc2)sc2ccccc21	14.1%	21.3µM*	u	24.0%	-1.3%	-19.9%
CC(=O)Nc1nnc(SCC(=O)Nc2nc(C)cs2)s1	3.1%	2.5%	4.6%	4.6%	x	x
Cc1oc2c(c1C(=O)Nc1ccc(Cl)cc1F)C1=NCCN1C=N2	x	-0.7%	x	x	x	x
Cc1cccc(NC(=O)Cn2nnc3ccccc32)c1	2.82µM*	u	u	2.82µM*	-2.3%	2.2%
CCN(CC)C(=O)Cn1c(=O)n(-c2ccc(OC)cc2OC)c(=O)c2c(C)c(C(=O)N(CC)CC)sc21	x	1.9%	x	x	x	x
CCOC(=O)CC(=O)CSc1nc2c(cc1C#N)CCC2	-1.5%	13.5µM*	1.9%	6.0%	-1.0%	-4.3%
O=C1N/C(=C/c2ccc(N3CCCC3)cc2)C(=O)N1c1ccccc1	23.3%	u	14.4%	24.6%	-0.3%	27.0%
Cc1ccc(CNC(=O)[C@H](C)[C@H]2C[C@]2(C)[C@H](NC(=O)OCc2ccccc2)c2ccccc2)c(F)c1F	x	x	x	x	-3.4%	-65.9%
Cc1csc(NC(=O)CSc2nnc(NC(=O)NC(C)(C)C)s2)n1	2.9%	6.01µM*	26.2%	3.8%	x	x
CC(OC(=O)c1cc(=O)[nH]c2ccccc12)C(=O)c1ccccc1 (stereo not given)	-10.7%	-1.5%	1.6%	-3.8%	-3.6%	18.5%
CNC(=O)c1ccc(-c2ccc(OC)cc2)s1	1.26µM*	6.75µM*	u	12.0%	-2.9%	17.8µM*
COc1ccc(CNc2ncnc3sccc23)cc1	-21.9%	-2.0%	-17.9%	-29.8%	x	x
COc1cc(OC)c(-c2nc3cnccc3n2C)cc1OC	-5.7%	-1.7%	10.8%	-3.2%	2.2%	u
CCNc1ncc2nc(-c3ccc(Cl)cc3)c(=O)n(C3CC3)c2n1	x	x	x	x	-3.4%	2.5%
CCC(=O)Nc1ccc(NC(=O)c2cc3ccccc3o2)c(OC)c1	2.51µM*	u	u	3.98µM*	x	x
CC(=O)c1sc(-c2ccc(Cl)cc2)cc1N	4.4%	u	u	13.2%	x	x
SMILES	NPC1 prom act	FLuc modulator	ELG1 genotox	Rab9 prom act	KinaseGlo FLuc	SMN2 splice up
CC#CC(=O)N1CCCC(Cc2cccc(OC)c2)(C(=O)OCC)C1 (stereo not given)	u	23.9µM*	16.0%	u	x	x
Cc1cccc(NC(=O)NCc2ccc3[nH]c(C)cc3c2)c1	u	19µM*	u	u	1.9%	17.2%
COC(=O)c1ccccc1NC(=O)c1ccc2c(c1)OCCCO2	u	19µM*	u	2µM*	x	x
COc1cc(NC(=O)c2c(OC)cccc2OC)ccc1NC(=O)c1cc2ccccc2o1	u	u	14.6µM*	u	x	x
Cc1ccc(NC(=O)C(=O)c2ccc(C)cc2)cc1	0.631µM*	1.9µM*	4.61µM*	2.82µM*	x	x
CCOc1ccccc1NC(=S)N1CCN(c2cccc(OC)c2)CC1	-41.6%	-1.1%	-5.8%	3.2%	x	x
Cc1cc(NS(=O)(=O)c2ccc(NS(=O)(=O)c3ccc(Br)cc3)cc2)no1	-3.0%	0.5%	1.4%	-2.9%	x	x
Cc1ccc(NC(=O)C2CCN(c3nc4ccccc4nc3C(F)(F)F)CC2)cc1F	x	6.6%	x	x	x	x
Cc1cc(NS(=O)(=O)c2ccc(NC(=O)COc3ccc(Br)cc3C)cc2)no1	x	21.3µM*	x	x	x	-11.3%
CC(Sc1nc(=O)cc(N)n1CCc1ccccc1)C(=O)Nc1ccccc1C#N (stereo not given)	x	2.2%	x	x	x	15.3%
CCOc1ccc2nc(NC(=O)c3ccoc3C)sc2c1	0.562µM*	0.477µM*	u	0.501µM*	2.82µM*	2.51µM*
COCCNC(=O)C(c1ccncc1)N(Cc1ccccc1)C(=O)Cn1nnc2ccccc21 (stereo not given)	u	u	-0.2%	u	-2.7%	12.6µM*
CCOc1ccc(N(C(=O)c2cnccn2)C(C(=O)NC2CCCCC2)c2ccc(O)cc2)cc1 (stereo not given)	-1.4%	0.8%	3.6%	1.3%	-1.4%	x
Cc1cc(OCC(=O)Nc2ccncc2)cc(C)c1Br	0.4%	-2.5%	-7.2%	0.1%	-5.7%	-6.0%
COC(=O)c1ccc(Nc2nc(-c3ccc(C)cc3)nc3ccccc23)cc1	x	u	x	x	x	5.6%
Cc1ccc(C(=O)NCCc2ccc(F)cc2)s1	1.41µM*	9.53µM*	u	2.82µM*	-6.2%	4.47µM*
CC1(C2CC(C(F)(F)F)n3nc(C(=O)O)cc3N2)CC1 (stereo not given)	-0.5%	4.6%	-4.0%	0.5%	-1.2%	x
CCOC(=O)c1sc(NCCNc2nc(C)c(C(=O)OCC)s2)nc1C	-4.0%	1.0%	0.7%	-2.5%	1.0%	13.9%
Cc1cc(C)cc(C(=O)Nc2nnc(SCC(=O)N3CCCc4ccccc43)s2)c1	-1.7%	u	2.2%	0.7%	4.9%	3.0%
N#Cc1ccc2c(c1)C[C@]1(c3ccsc3)Oc3c(c(=O)oc4ccc(F)cc34)C2O1	-3.4%[1.84 µM]	u	x	-6.9%[1.84 µM]	x	x
CCC(=O)OCC(=O)[C@@]1(OC(=O)CC)[C@H](C)C[C@@H]2[C@@H]3[C@H]([C@@H](O)C[C@@]21C)[C@]1(C)C=CC(=O)C=C1C[C@@H]3Cl	x	x	x	x	0.2%[17.1 µM]	0.0%[20.6 µM]
O=C1NC(Cc2ccccc2)c2nc3cc(Cl)ccc3c(=O)n2-c2ccccc21 (stereo not given)	x	x	-3.7%	x	x	x
CC(=O)C(/C=N/c1cc(-c2ccc(C)cc2)nn1-c1ccccc1)=C(\C)O	3.98µM*	u	u	3.98µM*	-12.9%	u
O=C(Nc1ccc(Br)cc1F)C1CCN(c2nc3ccccc3[nH]2)CC1	x	-7.8%	x	x	x	x
COc1ccc2cccc(N3CCN(CCNC(=O)c4ccc(F)cc4)CC3)c2c1	x	x	x	x	-2.3%	x
O=C(NC(=S)Nc1ccc(Br)cn1)c1cccs1	u	3.79µM*	u	u	0.3%	12.6µM*
CCOc1ccc(-c2c(C)nn3c(C)c(C(=O)NC(C)c4ccccc4)cnc23)cc1OCC (stereo not given)	x	-0.6%	x	x	x	x

High-throughput results deposited in PubChem BioAssay by National Center for Advancing Translational Sciences (NCATS).
